Source: PubChem BioAssay (NCI)
This is part of a sample that, as a whole, favours compounds with a hit. Of some 83,000 tested, about 20% had one in any assay.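 The endpoint reported here, percent growth, reads 100 for growth as untreated, 0 for no net growth and -100 for all cells dead.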 Unmarked numbers belong to inactive results. Active and inactive are the calls of the source. How the source made its calls: active means growth percent below 10; inactive means the rest.

The compounds below were run on SF-295 CNS (assay: NCI-60 one-dose screen, 48 h (100 = growth as untreated, 0 = no growth, -100 = all killed)). Conditions: 10 µM unless noted.

| Structure (SMILES) | growth |
| --- | --- |
| COC(=O)C1=Nc2ccc(F)cc2/C1=C\c1sc(Nc2ccc(O)cc2)nc1O | 61% |
| COc1ccc(OC)c(Nc2nnc(-c3ccc(Cl)cc3)o2)c1 | 29.2% |
| O=C(OC[C@@H]1CO1)c1cccc2c(=O)c3ccccc3[nH]c12 | -8.88% (active) |
| CNC(=O)c1c(NC(=O)c2ccc(C(C)(C)C)cc2)sc2c(CN(C)C)c(O)ccc12 | -80.6% (active) |
| C=C1C(=O)O[C@H]2[C@H]1CC/C(COC(=O)c1cc3cc(F)ccc3[nH]1)=C\CC[C@@]1(C)O[C@@H]21 | 33% |
| COc1ccc2[nH]cc(-c3nc(-c4cn(C)c5ccncc45)cs3)c2c1 | 76.3% |
| Brc1ccc(-c2cnc3nonc3n2)cc1 | 91.4% |
| CC(C)CN1CC(C(=O)Nc2ccc3c(c2)-c2ccccc2C3)CC1=O (stereo not given) | 76.1% [50 µM] |
| COc1cc2ncnc(Nc3ccc(F)c(Cl)c3)c2cc1OCC(=O)N1CCN(c2ccc(F)cc2)CC1 | 94.1% |
| COc1ccc(-c2cn(-c3ccc(Cl)cc3)c(SCC(=O)c3ccc([N+](=O)[O-])cc3)n2)cc1 | 75.3% |
| CCN(CC)S(=O)(=O)c1ccc(S(=O)(=O)N2CCC[C@@H](C(=O)N3CCN(C(=O)OC(C)(C)C)CC3)C2)cc1 | 55.8% |
| O=C(c1ccc(Cl)cc1Cl)N1c2ccccc2Sc2ccccc21 | 53.1% |
| COc1ccc(C2C3=C(COC3=O)N(CCO)c3cc4c(cc32)OCCO4)cc1OC (stereo not given) | 3.18% (active) |
| N#C/C(=C\c1ccc(-c2ccc(Cl)cc2)o1)c1ccc(Cl)cc1 | 51.9% |
| COc1ccc(C2CC(c3ccc(Nc4nc(Nc5ccc(F)cc5)nc(Nc5ccc(F)cc5)n4)cc3)=NN2C(C)=O)cc1 (stereo not given) | 81.2% |
| CCN(CC)CCOc1nc2c3ccc(Cl)cc3nn2c2ccccc12 | 29% |
| COc1cc2c(cc1O)[C@@]1(C)[C@H](c3ccccc3Br)OC(=O)N1CC2 | 102% |
| CC(C)(C)c1cc(C=Nc2cccc(C(F)(F)F)c2)c(O)c(C(C)(C)C)c1 | 97.4% |
| CCCCCCNc1nc(NCCCCCC)c2[nH]c(NCCCCCC)nc2n1 | 70.3% |
| COc1ccc(C2C(C#N)=C(N)Oc3c2sc2c(Br)cccc32)cc1 (stereo not given) | 15.7% |

| Structure (SMILES) | growth |
| --- | --- |
| CC(/C=C1\SC(=S)N(CC(=O)NC(Cc2c[nH]c3ccccc23)C(=O)O)C1=O)=C\c1ccccc1 (stereo not given) | 104% |
| CCOC(=O)c1c(NC(=O)c2ccc(OC)cc2)sc2c(CN(C)C)c(O)ccc12 | 82.3% |
| O=C(CCCCl)NNc1nccc(Nc2ccc(S(=O)(=O)Nc3ccncc3)cc2)n1 | 96.7% |
| Nc1ncnc2c1c(-c1ccc(Oc3ccccc3)cc1)nn2CC1SSCC1O (stereo not given) | 73% |
| COc1ccc(NC(=O)c2sc3nc(C)c(C(O)c4ccccc4)cc3c2N)cc1 (stereo not given) | 23.1% |
| COc1cccc(C(=O)OCC(O)C(=O)NC23CC4CC(CC(C4)C2)C3)c1 (stereo not given) | 95.9% |
| O=C(CBr)CN1C(=O)c2ccccc2C1=O | 101% |
| O=C(NCc1ccccc1O)c1cccc2ccccc12 | 87.3% |
| CCn1cc(C(=O)NN=C2CCCCCC2)c(=O)c2ccc(C)nc21 | 77.7% |
| Nc1c(C(=O)Nc2ccccn2)sc2nc3c(cc12)C(O)CCC3 (stereo not given) | 4.92% (active) |
| COc1ccc(NC(=O)c2ccc(C(=O)Nc3ccc(OC)cc3OC)cc2)c(OC)c1 | 57.3% |
| O=C(Nc1ncc(Cc2ccccc2Cl)s1)c1cccs1 | 65.2% |
| COc1ccc2nc3ccccc3c(NCc3ccccc3)c2c1 | 19.7% |
| Fc1ccc(COc2ccc(Nc3ncnc4sc5c(c34)CCCC5)cc2)cc1 | 89.8% |
| COc1ccc(C2=Nc3c/c(=C\c4c(O)[nH]c5cc(Cl)ccc45)ccc3=N2)cc1 | 57.9% |
| N#Cc1c(N2CCOCC2)nc(=S)[nH]c1-c1ccccc1 | 54.5% |
| O=C1CCC(C(=O)NN(c2ccccc2)c2ccccc2)N1 (stereo not given) | 99% |
| C/C(C=O)=C\c1ccc2c(c1)OCO2 | 104% |
| COc1cc2c(/C=C3\C(=O)Nc4ccccc43)c(C(=O)O)[nH]c2cc1C | 101% |
| C/C(=N\Nc1nc(C)cs1)c1cc2ccccc2o1 | 94.7% |

The compounds below were run on SF-539 CNS in the same assay as above. Conditions: 10 µM unless noted.

| Structure (SMILES) | growth |
| --- | --- |
| COC(=O)C1=Nc2ccc(F)cc2/C1=C\c1sc(Nc2ccc(O)cc2)nc1O | 55.4% |
| COc1ccc(OC)c(Nc2nnc(-c3ccc(Cl)cc3)o2)c1 | 50.7% |
| O=C(OC[C@@H]1CO1)c1cccc2c(=O)c3ccccc3[nH]c12 | -38.6% (active) |
| CNC(=O)c1c(NC(=O)c2ccc(C(C)(C)C)cc2)sc2c(CN(C)C)c(O)ccc12 | -71.1% (active) |
| C=C1C(=O)O[C@H]2[C@H]1CC/C(COC(=O)c1cc3cc(F)ccc3[nH]1)=C\CC[C@@]1(C)O[C@@H]21 | -87% (active) |
| COc1ccc2[nH]cc(-c3nc(-c4cn(C)c5ccncc45)cs3)c2c1 | -70.6% (active) |
| Brc1ccc(-c2cnc3nonc3n2)cc1 | 94.8% |
| CC(C)CN1CC(C(=O)Nc2ccc3c(c2)-c2ccccc2C3)CC1=O (stereo not given) | 72% [50 µM] |
| COc1cc2ncnc(Nc3ccc(F)c(Cl)c3)c2cc1OCC(=O)N1CCN(c2ccc(F)cc2)CC1 | 100% |
| COc1ccc(-c2cn(-c3ccc(Cl)cc3)c(SCC(=O)c3ccc([N+](=O)[O-])cc3)n2)cc1 | 82.5% |
| CCN(CC)S(=O)(=O)c1ccc(S(=O)(=O)N2CCC[C@@H](C(=O)N3CCN(C(=O)OC(C)(C)C)CC3)C2)cc1 | 77.7% |
| O=C(c1ccc(Cl)cc1Cl)N1c2ccccc2Sc2ccccc21 | 41.8% |
| COc1ccc(C2C3=C(COC3=O)N(CCO)c3cc4c(cc32)OCCO4)cc1OC (stereo not given) | -2.02% (active) |
| N#C/C(=C\c1ccc(-c2ccc(Cl)cc2)o1)c1ccc(Cl)cc1 | 56.9% |
| COc1ccc(C2CC(c3ccc(Nc4nc(Nc5ccc(F)cc5)nc(Nc5ccc(F)cc5)n4)cc3)=NN2C(C)=O)cc1 (stereo not given) | 92.1% |
| CCN(CC)CCOc1nc2c3ccc(Cl)cc3nn2c2ccccc12 | 17.8% |
| COc1cc2c(cc1O)[C@@]1(C)[C@H](c3ccccc3Br)OC(=O)N1CC2 | 95.1% |
| CC(C)(C)c1cc(C=Nc2cccc(C(F)(F)F)c2)c(O)c(C(C)(C)C)c1 | 101% |
| CCCCCCNc1nc(NCCCCCC)c2[nH]c(NCCCCCC)nc2n1 | 82.6% |
| COc1ccc(C2C(C#N)=C(N)Oc3c2sc2c(Br)cccc32)cc1 (stereo not given) | -12.4% (active) |

| Structure (SMILES) | growth |
| --- | --- |
| CC(/C=C1\SC(=S)N(CC(=O)NC(Cc2c[nH]c3ccccc23)C(=O)O)C1=O)=C\c1ccccc1 (stereo not given) | 104% |
| CCOC(=O)c1c(NC(=O)c2ccc(OC)cc2)sc2c(CN(C)C)c(O)ccc12 | 68.8% |
| O=C(CCCCl)NNc1nccc(Nc2ccc(S(=O)(=O)Nc3ccncc3)cc2)n1 | 102% |
| Nc1ncnc2c1c(-c1ccc(Oc3ccccc3)cc1)nn2CC1SSCC1O (stereo not given) | 41.2% |
| COc1ccc(NC(=O)c2sc3nc(C)c(C(O)c4ccccc4)cc3c2N)cc1 (stereo not given) | -4.84% (active) |
| COc1cccc(C(=O)OCC(O)C(=O)NC23CC4CC(CC(C4)C2)C3)c1 (stereo not given) | 103% |
| O=C(CBr)CN1C(=O)c2ccccc2C1=O | 96.2% |
| O=C(NCc1ccccc1O)c1cccc2ccccc12 | 63.5% |
| CCn1cc(C(=O)NN=C2CCCCCC2)c(=O)c2ccc(C)nc21 | 100% |
| Nc1c(C(=O)Nc2ccccn2)sc2nc3c(cc12)C(O)CCC3 (stereo not given) | 8.44% (active) |
| COc1ccc(NC(=O)c2ccc(C(=O)Nc3ccc(OC)cc3OC)cc2)c(OC)c1 | 35.8% |
| O=C(Nc1ncc(Cc2ccccc2Cl)s1)c1cccs1 | 95.8% |
| COc1ccc2nc3ccccc3c(NCc3ccccc3)c2c1 | 11.8% |
| Fc1ccc(COc2ccc(Nc3ncnc4sc5c(c34)CCCC5)cc2)cc1 | 103% |
| COc1ccc(C2=Nc3c/c(=C\c4c(O)[nH]c5cc(Cl)ccc45)ccc3=N2)cc1 | 64.8% |
| N#Cc1c(N2CCOCC2)nc(=S)[nH]c1-c1ccccc1 | 91.3% |
| O=C1CCC(C(=O)NN(c2ccccc2)c2ccccc2)N1 (stereo not given) | 94.6% |
| C/C(C=O)=C\c1ccc2c(c1)OCO2 | 106% |
| COc1cc2c(/C=C3\C(=O)Nc4ccccc43)c(C(=O)O)[nH]c2cc1C | 101% |
| C/C(=N\Nc1nc(C)cs1)c1cc2ccccc2o1 | 94.8% |
